± gives the standard deviation of the averaged measurements. The full ranking holds about 25,000 sequences; the median of “ln(normalized median fluorescence intensity)” is about 8.6, and the highest 2% start at about 10. The sample holds the highest values, similar sequences and a random draw of the others, so the mix is not that of the screen.

The subject of this experiment is PfAP2-EXP AP2 domain (GST-tagged). The experiment in a line: gcPBM binding intensity (ln(normalized median fluorescence intensity)); higher = stronger DNA binding. The method in brief: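 After 1 h on an Agilent 4 × 180k array of primer-extended double-stranded 36-bp intergenic genomic probes and negative controls, bound GST-tagged P. falciparum DNA-binding domains were detected with Alexa488 anti-GST antibody and scanned at 488 nm. The domains had been expressed in E. coli, and binding took place in 1× PBS with 1% milk, 0.2 mg/ml BSA, 0.5% salmon testes DNA and 0.03% Triton X-100. Binding intensity is the highest Masliner-normalised natural-log median intensity across replicate spots of either probe orientation.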
With “CAAAATAAAAAATTCACACACATATAAATATAAATA [CACACA_site7065]”, the “gcPBM binding intensity (ln)” value was found to be 8.54 ± 0.24.
As for “AATCCACAAAGACACACACACACATATATATATATA [CACACA_site1269]”, the “gcPBM binding intensity (ln)” value came to 10.2 ± 0.35.
Regarding “TTTTATATATTATATACACACATATATATATATATA [CACACA_site2999]”, the “gcPBM binding intensity (ln)” value is 10.2 ± 0.32.
“TCATATGTTAAATGATGTACATTTAATATAAATAAA [XGTACX_site900]”: the “gcPBM binding intensity (ln)” value came to 8.38 ± 0.15.
Turning to “TACAGAAATTTATATATATATATATATATATATATA [XGTACX_negctrl_site209]”, the “gcPBM binding intensity (ln)” value turned out to be 9.95 ± 0.62.
With “TATATTTATACAATATGTACATATTATATATATATA [XGTACX_site3098]”, the “gcPBM binding intensity (ln)” value is 9.57 ± 0.26.
As for “ATATATATATATATAACACACGTGTATATATATGTA [CACACA_site3644]”, the “gcPBM binding intensity (ln)” value came to 10.2 ± 0.23.
On to “TGTTAATTTCATTTTCTACACACCTATCCTTTTTTT [CACACA_site8157]”, for which the “gcPBM binding intensity (ln)” value was determined as 8.88 ± 0.47.
“AAAAAATGGCTAGTTTGTACACAAAAGTTATTGCAT [XGTACX_site5381]”: the “gcPBM binding intensity (ln)” value stood at 8.43 ± 0.33.
For “TATAATTGTCTTCACACACACATATATATATATATA [CACACA_site2743]”, the “gcPBM binding intensity (ln)” value was found to be 10.2 ± 0.29.
Turning to “TTTGTTATGGTTTTCTCACACATATATATATATATA [CACACA_site4617]”, the “gcPBM binding intensity (ln)” value was 10.4 ± 0.36.
Take “ATTTATTAATTACCATGTATAAAAAATTATATAATA [CACACA_negctrl_site581]”: the “gcPBM binding intensity (ln)” value worked out at 8.19 ± 0.51.
Turning to “ACAACATATGTTATCACACACATATAAATATAAATA [CACACA_site7038]”, the “gcPBM binding intensity (ln)” value came to 8.41 ± 0.54.
With “GGTATACACAAGTATACACACATATAAATATAAATA [CACACA_site7511]”, the “gcPBM binding intensity (ln)” value is 8.5 ± 0.45.
Consider “TATTCGTGCAATAATAGTACACTTATAAATTATTCA [XGTACX_site8993]”, for which the “gcPBM binding intensity (ln)” value was 8.595 ± 0.064.
In the case of “TATATATATTATATATGTACATATTATATATATATA [XGTACX_site7300]”, the “gcPBM binding intensity (ln)” value turned out to be 9.46 ± 0.17.
Take “TACGTGAAATTATATACACACATAAATATGTCTGTA [CACACA_site3122]”: the “gcPBM binding intensity (ln)” value was 8.16 ± 0.36.
For “ATATTAGATTAATTTACACACAGAAAATGAGATTTT [CACACA_site541]”, the “gcPBM binding intensity (ln)” value was 8.21 ± 0.36.
“TTTTTCTTAAAAAATTGTACACATATATATATATAT [XGTACX_site542]”: the “gcPBM binding intensity (ln)” value is 10.3 ± 0.22.
Consider “AATATATATATATGTGCACACATATATAATATGTAT [CACACA_site716]”, for which the “gcPBM binding intensity (ln)” value turned out to be 8.53 ± 0.28.
In the case of “TTGTTAATGGTACGAACACACATATAAAGATGCATA [CACACA_site2044]”, the “gcPBM binding intensity (ln)” value was found to be 8.64 ± 0.54.
On to “TATATGCAAAATGTCACACATGTGATAAATACATAT [CACACA_site4302]”, for which the “gcPBM binding intensity (ln)” value worked out at 8.72 ± 0.36.
For the sequence “AACATTATAGGACACACACACACATATATATATATA [CACACA_site4721]”, the “gcPBM binding intensity (ln)” value was determined as 10.3 ± 0.13.
As to “AATATATTTTAATACACACACACATATATATATATA [CACACA_site5969]”, the “gcPBM binding intensity (ln)” value worked out at 10.3 ± 0.34.
As to “AATATATATATACATACATGCATACATATATATATA [TGCATGCA_site784]”, the “gcPBM binding intensity (ln)” value stood at 9.8 ± 0.14.
In the case of “ATAATACGAATTTGTAGTACATTTATAATAACATGA [XGTACX_site2614]”, the “gcPBM binding intensity (ln)” value was 8.37 ± 0.17.
Turning to “TATAAAATTACATTTTGTCATTTATTTTTTCCCACT [TGCATGCA_negctrl_site110]”, the “gcPBM binding intensity (ln)” value was 8.28 ± 0.45.
As for “AGTATACATATATATACACACACATATATATATATA [CACACA_site7883]”, the “gcPBM binding intensity (ln)” value was found to be 9.98 ± 0.62.
In the case of “TGTATAAGGTTTTTACGTTTTGAAGGATGTATTGTT [CACACA_negctrl_site1245]”, the “gcPBM binding intensity (ln)” value was 8.59 ± 0.6.
On to “CATATACACGAACACACACACATATATATATATATA [CACACA_site4437]”, for which the “gcPBM binding intensity (ln)” value turned out to be 10.3 ± 0.39.
For the sequence “AATCTTCTTAATTGTAGTACACAATTTATAAACAAA [XGTACX_site8706]”, the “gcPBM binding intensity (ln)” value was 8.61 ± 0.3.
With “TTAATTAAGAAACACACACACATATATATATATATT [CACACA_site2290]”, the “gcPBM binding intensity (ln)” value worked out at 8.67 ± 0.42.
As for “TTTTTTTTTTGATGTTGTACATATATATTATATATA [XGTACX_site6377]”, the “gcPBM binding intensity (ln)” value amounted to 8.55 ± 0.41.
Take “GACATATTCCCCCCCACACACACACCCACATACATA [CACACA_site2302]”: the “gcPBM binding intensity (ln)” value came out at 10.8 ± 0.11.
The value for “ATTTCTTCTTTTTTTGTGAAACTGGAATATATATAT [XGTACX_negctrl_site527]” was 9.17 ± 0.057; that for “ATTAAATACTTCGATTGTACAATTTTTTTTTTTTTT [XGTACX_site832]” was 8.59 ± 0.59; that for “TTTTGTTCTAATATGGGAACATAAATATTAAATATA [CACACA_negctrl_site1787]” was 8.22 ± 0.45.
For “ATATATATATATATATGTACATATATTTATATTTAT [XGTACX_site6179]”, the “gcPBM binding intensity (ln)” value was 9.99 ± 0.42.
In the case of “CCCCCCCACAGACACACACACATACATACCACATAT [CACACA_site2306]”, the “gcPBM binding intensity (ln)” value amounted to 10.3 ± 0.014.
The result for “TATAATAAATCGAACTGTACATATATATATATATAT [XGTACX_site7097]” reads 10.2 ± 0.33; that for “TGACCTGTTCAGGTAACACACATATAAACACATACA [CACACA_site4186]”, 8.8 ± 0.43.
Turning to “AAAAATAAAAAAAGCACACACATATATATATATATA [CACACA_site1885]”, the “gcPBM binding intensity (ln)” value is 10.2 ± 0.28.
The result for “TATATACGCAAACACACACACACATACACCCACATA [CACACA_site1724]” reads 8.59 ± 0.44; that for “AATTAGATACTAACAAGTACATATATATATATATAT [XGTACX_site2252]”, 10.2 ± 0.26.
“TTTATAAAAATGAACACACACATATAAATATAAATA [CACACA_site7607]”: the “gcPBM binding intensity (ln)” value is 8.65 ± 0.44.
With “TTTTCATTTTTCTTTACACACATATATATATATATA [CACACA_site2236]”, the “gcPBM binding intensity (ln)” value was 10.2 ± 0.31.
Regarding “ATACACAAATGCATACGTACATATATATATATATAT [XGTACX_site3504]”, the “gcPBM binding intensity (ln)” value stood at 10.2 ± 0.33.

These data come from the supplement of paper PMC11417369.
